PubChem BioAssay (NCI)
This is part of a sample that, as a whole, favours compounds with a hit. Of some 79,000 tested, about 15% had one in any assay. Activity calls are given as the source filed them. No stated cut-off is given here; in the data, active means growth inhibition above about 70%; inactive means the rest.

Legend:
[1] = NCI Yeast Anticancer Drug Screen. Data for the rad52 strain (AID 147);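 further: 0% = growth of vehicle-treated control cultures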; settings: S. cerevisiae rad52 mutant growth inhibition, stronger effect = higher value
Procedure, shortened: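 Genetically altered yeast (DNA damage repair defect) treated with compound; inhibition calculated relative to vehicle.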

[2] = NCI Yeast Anticancer Drug Screen. Data for the wt1 strain (AID 149);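 further: 0% = growth of vehicle-treated wt1 cultures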; settings: S. cerevisiae wt1 strain (SPY 50644) growth inhibition, stronger effect = higher value
Procedure, shortened: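 Each compound is tested on wt1 yeast and the loss of growth versus vehicle gives the inhibition value.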

[3] = NCI Yeast Anticancer Drug Screen. Data for the rad50EPP+ strain (AID 151);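 further: 0% = growth of vehicle-treated control cultures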; settings: S. cerevisiae rad50 mutant strain, stronger effect = higher value
Procedure, shortened: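 Strain rad50EPP+; compound exposure; % growth inhibition vs vehicle.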

[4] = NCI Yeast Anticancer Drug Screen. Data for the mgt1 strain (AID 153); settings: S. cerevisiae mgt1 mutant growth inhibition, stronger effect = higher value
Procedure, shortened: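 Read-out: yeast growth inhibition vs vehicle control. Strain mgt1, drawn from a panel altered in DNA damage repair or cell cycle control.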

[5] = NCI Yeast Anticancer Drug Screen. Data for the rad50 strain (AID 155);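 further: 0% = growth of vehicle-only cultures of the same strain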; settings: S. cerevisiae rad50 strain growth inhibition, stronger effect = higher value
Procedure, shortened: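 Vehicle-treated cultures provide the reference for the growth inhibition reported for compound-exposed, repair-deficient yeast.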

[6] = NCI Yeast Anticancer Drug Screen. Data for the mec2-1 strain (AID 157); settings: S. cerevisiae mec2-1 strain, stronger effect = higher value
Procedure, shortened: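 Cells of the genetically defined mec2-1 yeast strain are incubated with test compound. Inhibition of growth is calculated against vehicle-treated controls.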

[7] = NCI Yeast Anticancer Drug Screen. Data for the rad14 strain (AID 159);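 further: 0% = growth of vehicle-treated control cultures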; settings: S. cerevisiae rad14 strain growth inhibition, stronger effect = higher value
Procedure, shortened: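 Inhibition of growth is reported for a repair-deficient yeast mutant following compound treatment, calculated relative to cultures that received vehicle.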

[8] = NCI Yeast Anticancer Drug Screen. Data for the sgs1 mgt1 strain (AID 161);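 further: 0% = growth of cultures given vehicle only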; settings: S. cerevisiae sgs1 mgt1 strain, stronger effect = higher value
Procedure, shortened: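 Test agents were incubated with a DNA-repair-mutant yeast strain. Growth was then read and compared against vehicle-treated controls.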

[9] = NCI Yeast Anticancer Drug Screen. Data for the CLN2oe strain (AID 163);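 further: 0% = growth of vehicle-only control cultures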; settings: S. cerevisiae CLN2oe strain, stronger effect = higher value
Procedure, shortened: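 Strain altered in cell-cycle control, incubated with compound; growth compared to solvent-treated controls.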

[10] = NCI Yeast Anticancer Drug Screen. Data for the cln2 rad14 strain (AID 165);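 further: 0% = growth equal to vehicle treated cultures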; settings: S. cerevisiae cln2 rad14 strain, stronger effect = higher value
Procedure, shortened: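 The screen exposed genetically defined yeast (cln2 rad14) to test compounds and scored growth inhibition relative to vehicle-treated controls.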

[11] = NCI Yeast Anticancer Drug Screen. Data for the bub3 strain (AID 167); settings: S. cerevisiae bub3 mutant strain, stronger effect = higher value
Procedure, shortened: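 Mutant yeast screening strain plus compound; vehicle-treated cultures serve as the 0% inhibition reference.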

[12] = NCI Yeast Anticancer Drug Screen. Data for the wt2 strain (AID 169); settings: S. cerevisiae wt2 strain growth inhibition, stronger effect = higher value
Procedure, shortened: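 Steps: yeast strain treated with compound; growth recorded; inhibition calculated relative to cultures given vehicle alone.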

[13] = NCI Yeast Anticancer Drug Screen. Data for the mlh1 strain (AID 171);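 further: 0% = growth of vehicle-treated control cultures of the same strain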; settings: S. cerevisiae mlh1 strain growth inhibition, stronger effect = higher value
Procedure, shortened: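 Yeast screen: mutant strain plus compound, growth scored against vehicle control wells.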

[14] = NCI Yeast Anticancer Drug Screen. Data for the sgs1 strain (AID 173);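 further: 0% = growth of vehicle-only control cultures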; settings: S. cerevisiae sgs1 mutant, stronger effect = higher value
Procedure, shortened: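 Inhibition of yeast growth served as the measure. The mutant strain was treated with each compound, and growth was normalised to cultures receiving vehicle alone.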

[15] = NCI Yeast Anticancer Drug Screen. Data for the mlh1 rad18 strain (AID 175); settings: S. cerevisiae mlh1 rad18 strain growth inhibition, stronger effect = higher value
Procedure, shortened: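 Compound-treated yeast growth, normalised to vehicle controls. Strain bears defined DNA repair mutations.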

[16] = NCI Yeast Anticancer Drug Screen. Data for the rad18 strain (AID 177); settings: S. cerevisiae rad18 mutant growth inhibition, stronger effect = higher value
Procedure, shortened: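 Inhibition values reflect reduced yeast growth compared with vehicle-treated controls, using a strain engineered with a DNA damage repair defect.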

[17] = at 5.0 µM (retest, dose inferred, filed as 0.5)
[18] = at 50.0 µM (retest, dose inferred, filed as 5.0)

Measured: growth inhibition

NNc1ccccc1Cl
active: [1]; at 3.7 µM 72% | [1]; at 11.0 µM 78% | [1]; at 33.0 µM 95% | [1]; at 100.0 µM 96% | [2]; at 3.7 µM 73% | [2]; at 11.0 µM 81% | [2]; at 33.0 µM 95% | [2]; at 100.0 µM 97% | [3]; at 3.7 µM 80% | [3]; at 11.0 µM 92% | [3]; at 33.0 µM 95% | [3]; at 100.0 µM 94% | [4]; at 11.0 µM 79% | [4]; at 33.0 µM 96% | [4]; at 100.0 µM 96% | [5]; at 3.7 µM 83% | [5]; at 11.0 µM 80% | [5]; at 33.0 µM 96% | [5]; [18] 97% | [5]; at 50.0 µM 89.2% | [5]; at 100.0 µM 97% | [6]; at 11.0 µM 84% | [6]; at 33.0 µM 97% | [6]; [18] 99% | [6]; at 50.0 µM 90.7% | [6]; at 100.0 µM 97% | [7]; at 11.0 µM 76% | [7]; at 33.0 µM 96% | [7]; at 100.0 µM 96% | [8]; [18] 96% | [8]; at 50.0 µM 92.3% | [9]; at 3.7 µM 93% | [9]; at 11.0 µM 96% | [9]; at 33.0 µM 97% | [9]; at 100.0 µM 98% | [10]; [18] 98% | [10]; at 50.0 µM 89.5% | [11]; at 3.7 µM 89% | [11]; [17] 86% | [11]; at 11.0 µM 93% | [11]; at 33.0 µM 97% | [11]; [18] 98% | [11]; at 50.0 µM 89.5% | [11]; at 100.0 µM 97% | [12]; at 11.0 µM 83% | [12]; at 33.0 µM 96% | [12]; at 100.0 µM 96% | [13]; at 3.7 µM 80% | [13]; at 11.0 µM 89% | [13]; at 33.0 µM 97% | [13]; at 100.0 µM 97% | [14]; at 3.7 µM 86% | [14]; at 11.0 µM 90% | [14]; at 33.0 µM 96% | [14]; at 100.0 µM 97% | [15]; [17] 82% | [15]; [18] 97% | [15]; at 50.0 µM 88.2% | [16]; at 3.7 µM 86% | [16]; at 11.0 µM 84% | [16]; at 33.0 µM 95% | [16]; at 100.0 µM 97%
inactive: [1]; at 1.2 µM 40% | [2]; at 1.2 µM 40% | [3]; at 1.2 µM 56% | [4]; at 1.2 µM 25% | [4]; at 3.7 µM 42% | [5]; at 1.2 µM 39% | [5]; [17] 21% | [6]; at 1.2 µM 19% | [6]; at 3.7 µM 68% | [6]; [17] -8% | [7]; at 1.2 µM 23% | [7]; at 3.7 µM 29% | [8]; [17] 11% | [9]; at 1.2 µM 60% | [10]; [17] 41% | [11]; at 1.2 µM 38% | [12]; at 1.2 µM 42% | [12]; at 3.7 µM 66% | [13]; at 1.2 µM 44% | [14]; at 1.2 µM 47% | [16]; at 1.2 µM 46%

CCc1cccc(C(C)C)c1NC1=C([n+]2ccc(C)cc2)C(=O)c2ccccc2C1=O
inactive: [1]; at 1.2 µM 2% | [1]; at 3.7 µM 5% | [1]; at 11.0 µM 12% | [1]; at 33.0 µM 42% | [2]; at 1.2 µM -2% | [2]; at 3.7 µM -2% | [2]; at 11.0 µM -4% | [2]; at 33.0 µM -3% | [2]; at 100.0 µM 6% | [3]; at 1.2 µM 0% | [3]; at 3.7 µM 7% | [3]; at 11.0 µM 17% | [3]; at 33.0 µM 31% | [3]; at 100.0 µM 38% | [4]; at 1.2 µM 0% | [4]; at 3.7 µM -1% | [4]; at 11.0 µM -1% | [4]; at 33.0 µM 4% | [4]; at 100.0 µM 11% | [5]; at 1.2 µM -2% | [5]; at 3.7 µM 0% | [5]; [17] 37% | [5]; at 11.0 µM 25% | [5]; at 33.0 µM 63% | [6]; at 1.2 µM -1% | [6]; at 3.7 µM -3% | [6]; [17] 10% | [6]; at 11.0 µM 11% | [6]; at 33.0 µM 1% | [6]; [18] 65% | [6]; at 50.0 µM 63.1% | [6]; at 100.0 µM 17% | [7]; at 1.2 µM -1% | [7]; at 3.7 µM 4% | [7]; at 11.0 µM 4% | [7]; at 33.0 µM 5% | [7]; at 100.0 µM 21% | [8]; [17] -3% | [8]; [18] 36% | [8]; at 50.0 µM 41.2% | [9]; at 1.2 µM -3% | [9]; at 3.7 µM -2% | [9]; at 11.0 µM 1% | [9]; at 33.0 µM -2% | [9]; at 100.0 µM 11% | [10]; [17] -6% | [10]; [18] 32% | [10]; at 50.0 µM 12.7% | [11]; at 1.2 µM -8% | [11]; at 3.7 µM -4% | [11]; [17] 5% | [11]; at 11.0 µM 1% | [11]; at 33.0 µM 5% | [11]; [18] 61% | [11]; at 50.0 µM 41.5% | [11]; at 100.0 µM 25% | [12]; at 1.2 µM -2% | [12]; at 3.7 µM -2% | [12]; at 11.0 µM -2% | [12]; at 33.0 µM 1% | [12]; at 100.0 µM 6% | [13]; at 1.2 µM -4% | [13]; at 3.7 µM -6% | [13]; at 11.0 µM -4% | [13]; at 33.0 µM 2% | [13]; at 100.0 µM 9% | [14]; at 1.2 µM -3% | [14]; at 3.7 µM -3% | [14]; at 11.0 µM -2% | [14]; at 33.0 µM -2% | [14]; at 100.0 µM 18% | [15]; [17] -4% | [15]; [18] 24% | [15]; at 50.0 µM 61.5% | [16]; at 1.2 µM 0% | [16]; at 3.7 µM -3% | [16]; at 11.0 µM 0% | [16]; at 33.0 µM 1% | [16]; at 100.0 µM 17%
active: [1]; at 100.0 µM 83% | [5]; [18] 87% | [5]; at 50.0 µM 89.1% | [5]; at 100.0 µM 81%
